Compound activity deposited in PubChem by National Center for Advancing Translational Sciences (NCATS).
Cruzain inh Det = cruzain (T. cruzi) inhibition with detergent; purified cruzain, Z-FR-AMC fluorescence, 0.01% Triton; Potency, µM, usual class: inhibitors; 200,000 compounds, 0.43% hits; also: nearly all actives have a fitted effect of over 40% in size
Target sequence (P25779 123-467 limits assumed): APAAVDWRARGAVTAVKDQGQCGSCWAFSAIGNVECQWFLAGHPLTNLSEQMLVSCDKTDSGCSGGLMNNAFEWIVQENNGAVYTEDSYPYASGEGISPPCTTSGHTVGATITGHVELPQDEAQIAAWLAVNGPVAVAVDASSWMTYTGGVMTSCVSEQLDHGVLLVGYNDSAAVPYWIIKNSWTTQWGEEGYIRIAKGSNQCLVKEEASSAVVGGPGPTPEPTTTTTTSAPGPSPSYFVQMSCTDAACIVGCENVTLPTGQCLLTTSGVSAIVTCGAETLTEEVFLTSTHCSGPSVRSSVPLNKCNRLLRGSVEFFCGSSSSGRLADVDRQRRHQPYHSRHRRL
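In this qHTS format, compounds are incubated with 1.5 nM cruzain for 15 min at room temperature before 2 uM Z-FR-AMC is added. Release of AMC is followed at 360/450 nm, and progress is taken as the 60 s fluorescence difference.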
Cruzain inh noDet = cruzain (T. cruzi) inhibition without detergent; Potency, µM, most hits filed as inhibitors; AID 1476; purified cruzain, Z-FR-AMC fluorescence, no detergent; P25779; 200,000 compounds, 2.3% hits; also: nearly all actives have a fitted effect of over 40% in size
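Detergent-free condition (0.00005% Triton X-100) in acetate buffer pH 5.5 with DTT. 1.5 nM enzyme and compound were pre-mixed 15 min, then 2 uM Z-FR-AMC substrate added; reaction progress from fluorescence change between first and third reads (60 s).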
Each line names hits and unclear results; the compound was inactive in the other large screens. Hits are enriched below; roughly 2.6% of the tested compounds scored in any of these assays. Calls follow the shape of the dose curve; as a rule, active = well fitted curve in the direction sought with a large enough effect; inconclusive = small, poorly fitted or top-dose-only effect, or another doubt; inactive = no such curve, though single readings can be large; an effect the other way counts as inactive or inconclusive.

Cn1c(=O)c2nc(SCC(=O)Nc3cc(Cl)ccc3Cl)n(C)c2n(C)c1=O	none
COc1cc(OC)cc(-c2nc3ccccc3c(=O)o2)c1	Cruzain inh noDet 16µM
CC1CCN(c2nc3ccccc3nc2C(C#N)C(=O)NC2CCCCC2)CC1 (configuration not stated)	Cruzain inh noDet 20µM
COc1ccc(OC)c(NC(=O)CN(c2ccccc2OC)S(=O)(=O)c2ccc(C)cc2)c1	none
COc1cc2c(cc1NC(=O)C(C)Sc1nc3ccccc3n1C)oc1ccccc12 (configuration not stated)	Cruzain inh noDet 25µM
N#Cc1c(NC(=S)NC(=O)c2ccccc2)sc2c1CCN(CCc1ccccc1)C2	Cruzain inh noDet 15.8µM
Cc1ccc(CNc2nc3ccc(C)cc3n3nnnc23)cc1	none
CCn1c(O)c(/C=C2\C=Nc3ccccc32)sc1=Nc1ccccc1	none
Cc1ccc(N2C(=O)c3oc4cc(C)c(C)cc4c(=O)c3C2c2cccc(O)c2)nc1 (configuration not stated)	none
CCC(C)C(=O)Nc1nc(C)c(-c2csc(Nc3ccccc3OC)n2)s1 (configuration not stated)	Cruzain inh noDet inconclusive
CC(C)c1ccc(NC(=O)CCn2c(=O)c3cccn3c3ccccc32)cc1	none
COc1ccccc1C(=O)Nc1ccccc1C(=O)OCc1cc(=O)n2c(C)csc2n1	none
COc1ccc(CC(=O)Nc2cc3oc4ccccc4c3cc2OC)cc1	none
COC(=O)CS(=O)(=O)c1nc2ccccc2nc1N1CCCCC1	none
Cc1ccc(C(=O)Nc2ccc(N3CCN(S(C)(=O)=O)CC3)cc2)cc1	Cruzain inh noDet 16µM
Cc1c(NC(=O)C(C)OC(=O)c2cccs2)c(=O)n(-c2ccccc2)n1C (configuration not stated)	none
O=C(Nc1ccc2c(c1)CCC2)c1ccc(F)cc1	none
O=C1c2c(O)ccc([N+](=O)[O-])c2C(=O)c2c([N+](=O)[O-])ccc(O)c21	none
CC1CCCN(CCOc2ccc(Br)cc2)C1 (configuration not stated)	none
CCOC(=O)C1=C(CS(=O)(=O)c2ccc(Br)cc2)NC(=O)NC1c1ccccc1 (configuration not stated)	none
CN(C)c1ccc(CNC(=O)c2cc3ccccn3n2)cc1	none
Cc1cc(NC(=O)c2ccc(COc3ccc(Cl)c(C)c3)o2)no1	Cruzain inh noDet 25µM
Cc1ccc(S(=O)(=O)NC2c3cccc4cccc(c34)C2Sc2nc(C)cc(C)n2)cc1 (configuration not stated)	Cruzain inh noDet 25.1µM
CCN(C(=O)CSc1nc2cc(C(=O)OC)ccc2c(=O)n1Cc1ccco1)c1cccc(C)c1	none
CCN(CC)c1nn2c(=O)c(C(=O)NCc3ccc(OC)cc3OC)cnc2s1	Cruzain inh noDet inconclusive
Cc1cccc(CN2C(=O)N/C(=C/c3cc(C)n(-c4ccccn4)c3C)C2=O)c1	Cruzain inh noDet 25µM
O=C(NCc1ccccc1)c1ccc(CNS(=O)(=O)c2ccc(Br)cc2)cc1	none
Cc1cccc(-c2nc(SCCCOc3cc(C)c(Cl)c(C)c3)n3[nH]c(=O)cc3n2)c1	none
Cc1ccc(NC(=O)CSc2nc3c(c(=O)[nH]2)CCC3)cc1C	Cruzain inh noDet inconclusive
Cc1c(C)n(Cc2ccc(F)cc2)c2ccc(C(=O)N3CCN(c4ccc(F)cc4)CC3)cc12	Cruzain inh noDet inconclusive
Cc1cc(N)n2nc(-c3ccccc3)cc2n1	none
Cc1cc2ccc(=O)oc2cc1OC[C@@H](O)C(C)(C)O	Cruzain inh noDet 40µM
Clc1ccc(Cl)c(Nc2ccnc(SCc3ccccc3)n2)c1	none
COc1ccc(Nc2nc(Cl)nc(NCCO)n2)cc1	none
c1ccc(C2Oc3ccccc3C3CC(c4cccs4)=NN32)cc1 (configuration not stated)	none
COc1ccc(NC(=O)/C=C/c2cc(Br)ccc2OC)cc1	none
Cc1nn(-c2ccccc2)c(Cl)c1C1C(C#N)=C(N)Oc2c1c(=O)oc1ccccc21 (configuration not stated)	Cruzain inh noDet 16µM
O=C(COC(=O)c1ccc(Cl)c(S(=O)(=O)N2CCN(c3ccc(F)cc3)CC2)c1)Nc1cccc(Cl)c1	Cruzain inh noDet 13µM
COC(=O)c1sc(NC(=O)c2cc(-c3ccccc3)nc3ccccc23)c(C#N)c1C	none
Cn1c(=O)c(CCc2ccccc2)nc2cncnc21	none
CCOC(=O)c1sc2ccccc2c1S(=O)(=O)N1CCN(c2cccc(C)c2C)CC1	Cruzain inh noDet 13µM
CCOC(=O)c1sc(NC(=O)c2cc(-c3ccc(C)cc3)nc3ccccc23)c(C#N)c1C	Cruzain inh noDet 10µM
O=C1NC(=S)N/C1=C/c1ccc(-c2c(Br)cc([N+](=O)[O-])cc2Br)o1	Cruzain inh noDet 20µM
CC/C(C)=N/O	none
CCc1ccccc1NC(=O)C(CC)Sc1nc2cc3c(cc2c(=O)n1Cc1ccco1)OCO3 (configuration not stated)	none
O=C(NCc1cccc(F)c1)C1=Cc2cc(Br)ccc2OC1	none
CC(=O)N1CCc2c(sc3c2c(=O)n(-c2cc(Cl)ccc2C)c(=O)n3C)C1	none
CCCc1ccc(OCC(=O)Nc2sc(C(=O)OCC)c(C)c2C(=O)OCC)cc1	none
CCOC(=O)c1c(NC(=O)CCCOc2ccc(C(C)(C)C)cc2)sc2c1CCC2	none
CC(C)c1ccc(C2N3CCCN23)cc1 (configuration not stated)	none
COc1ccc(C(=O)CCC(=O)Nc2ccccc2C)cc1	none
CN1CCN(c2ncc3nc(-c4ccccc4)c(=O)n(C4CC4)c3n2)CC1	Cruzain inh Det 32µM, Cruzain inh noDet 25µM
C/C(=C/CCC(C)[C@H]1CC[C@@]2(C)C3=C(CC[C@]12C)[C@@]1(C)CCC(=O)C(C)(C)[C@@H]1CC3)C(=O)O (some centres not stated)	Cruzain inh noDet 25µM
Cc1ccc(C)c(NC(c2ccccc2)c2nnc(-c3ccccc3F)o2)c1 (configuration not stated)	none
Cc1c(C(=O)N/N=C/c2ccccc2)[nH]c2ccc(Cl)cc12	none
CC(C)(C)OC(=O)N[C@@H](Cc1ccccc1)c1nnc(S(=O)(=O)Cc2ccccc2)o1	Cruzain inh Det 16µM, Cruzain inh noDet 32µM
O=c1cc(-c2ccc(F)cc2)nc(SCc2nc(-c3ccccc3Cl)no2)[nH]1	none
O=c1[nH]cnc2scc(-c3cccs3)c12	none
COc1cc2c(cc1NC(=O)COc1ccc3ccccc3c1)oc1ccccc12	Cruzain inh noDet 10µM
CC1CCc2c(sc(NC(=O)COC(=O)c3ccccc3NCc3ccco3)c2C#N)C1 (configuration not stated)	Cruzain inh noDet 15.8µM
Cc1cc(-c2nnc3sc(-c4ccc(Cl)cc4Cl)nn23)n[nH]1	none
O=c1c2ccccc2nnn1CSc1nc2ccccc2c(=O)n1Cc1ccco1	Cruzain inh noDet 10µM
Cc1ccc(NC2=C/C(=N/S(=O)(=O)c3cccs3)c3ccccc3C2=O)cc1C	Cruzain inh noDet 10µM
O=C(NCc1ccccc1)C(=O)Nc1c2c(nn1-c1ccccc1)CSC2	Cruzain inh noDet inconclusive
COc1cc(/C=N/NC(=O)C(=O)/C=C2\NC3(CCCC3)Cc3ccccc32)ccc1O	none
Cc1ccccc1CS(=O)(=O)c1nnc([C@H](Cc2ccccc2)NC(=O)OC(C)(C)C)o1	Cruzain inh Det 14µM, Cruzain inh noDet inconclusive
CCc1ccc(NC(=O)CSc2nc3cc(C(=O)OC)ccc3c(=O)n2Cc2ccco2)cc1	Cruzain inh noDet 5µM
